± gives the standard deviation.

Assay [1] concerns MILI (PIWIL2) piRISC loaded with piRNA #1 (26 nt). Put plainly: pre-steady-state target cleavage rate (min^-1); guide: piRNA #1 5'p-UGAGGUAGUAGGUUGUAUAGUAUCCA; higher = faster piRNA-guided slicing of the target. The note with it: auxiliary factor: 500 nM mouse GTSF1. In a few lines:
(§1)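 Cleave-'n-Seq reactions paired 0.1 nM transcribed, DNA-blocked target RNA library with 1 nM active affinity-purified piRISC holding one synthetic guide, plus or minus 500 nM GTSF1 partner protein, in HEPES–potassium acetate buffer at 33 °C for 0–8 or 0–960 min. After sequencing of uncleaved targets and normalisation to depth and weakly complementary targets, the pre-steady-state cleavage rate was taken from a burst-and-steady-state fit. Three trials were pooled, and k3 was capped at 0.0001 min^-1.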

In assay [2] the test system is EfPiwi piRISC loaded with piRNA #1 (26 nt). Put plainly: pre-steady-state target cleavage rate (min^-1); auxiliary factor: 500 nM Ephydatia muelleri Gtsf1; guide: piRNA #1 5'p-UGAGGUAGUAGGUUGUAUAGUAUCCA; MIWI and MILI are mouse PIWI proteins and EfPiwi is from a freshwater sponge; tags in brackets are library labels; higher = faster piRNA-guided slicing of the target. An outline of the steps: as §1

In the case of GGAGACGAUACUAUUCAACCUACAACCUCA, the “pre-steady-state target cleavage rate” value in assay [1] turned out to be 0.103 ± 0.013; in assay [2] it was 0.0024 ± 0.0017.
In the case of GGAGAGGAUACUCUACAACCUACUACCUCA, the “pre-steady-state target cleavage rate” value in assay [1] was 0.204 ± 0.013; in assay [2], 0.00431 ± 0.0033.
On the same counts, the results for GGAGAGGAUACGAUACAACCUACUACCUCA are 0.166 ± 0.011 and 0.00899 ± 0.0037.
Regarding GGAGUGGAUGCUAUACAACCUACUACCUCA, the “pre-steady-state target cleavage rate” value in assay [1] came to 0.152 ± 0.022; in assay [2] it was 0.0921 ± 0.046.
In the case of GGAGUGGUAUACUAUACAACCUACUACCUCA, the “pre-steady-state target cleavage rate” value in assay [1] was found to be 0.166 ± 0.011; in assay [2], 0.0155 ± 0.0067.
The corresponding values for GGAGACCAUACUAUACAAGCUACUUCCUCA are 0.193 ± 0.016 and 0.00551 ± 0.0027.
In the case of GGAGUGGAUACUAUACAUCCUACUAGCUCA, the “pre-steady-state target cleavage rate” value in assay [1] worked out at 0.0444 ± 0.0086; in assay [2] it was 0.00367 ± 0.0024.
On the same counts, the results for GGAGACCUAUCUAUGCAACCUACUACCUCA are 0.122 ± 0.014 and 0.00656 ± 0.0037.
The corresponding values for GGAGACGAUUCUAUACAACCUACUACCACA are 0.219 ± 0.015 and 0.00382 ± 0.0024.
On the same counts, the results for GGAGACCUAACUAUACAACAUACUACCUCA are 0.0407 ± 0.0099 and 0.00659 ± 0.0046.
On to GGAGACCAUACUAUGACAACCUACUACCUCA, for which the results for the “pre-steady-state target cleavage rate” value in assay [1] and in assay [2] were 0.165 ± 0.017 and 0.00762 ± 0.0033, respectively.
On the same counts, the results for GGAGAGGAUACUAUACAUGCUACUACCUCA are 0.0905 ± 0.01 and 0.0065 ± 0.0032.
On the same counts, the results for GGAGACGAUACUAUACAACCACUACCUCA are 0.00914 ± 0.0038 and 0.00795 ± 0.0036.
The corresponding values for GGAGAGGAUACUUAUCAACCUACUACCUCA are 0.135 ± 0.0097 and 0.00553 ± 0.0043.
Take GGAGACCAUACUAUACAACCUACUUCCUCA: the “pre-steady-state target cleavage rate” value amounted to 0.114 ± 0.018 in assay [1] and 0.00455 ± 0.002 in assay [2].
The corresponding values for GGAGAGGAUACUAUACAACCUACUACCUACA are 0.133 ± 0.016 and 0.00995 ± 0.0044.
The corresponding values for “GGAGACCUUACUAUACAACCUACUACCUCC [g2:g22:cont:t1C]” are 0.172 ± 0.017 and 0.0065 ± 0.0027.
Consider GGAGAGGAAACUAUACAAGCUACUACCUCA, for which the “pre-steady-state target cleavage rate” value in assay [1] was determined as 0.179 ± 0.031; in assay [2], 0.00403 ± 0.0014.
The corresponding values for GGAGAGGAUAGUAUACAACCUACUACCUGA are 0.0327 ± 0.0082 and 0.00298 ± 0.0022.
On the same counts, the results for GGAGAGGUUACUAUACAACCUACUACCUGA are 0.0157 ± 0.0052 and 0.00474 ± 0.0019.
The corresponding values for GGAGAGCUAACUAUACAACCUACUACCUCA are 0.137 ± 0.018 and 0.00909 ± 0.0042.
GGAGACGAUACCAUACAACCUACUACCUCA: the results for the “pre-steady-state target cleavage rate” value in assay [1] and in assay [2] were 0.236 ± 0.027 and 0.124 ± 0.045, respectively.
The corresponding values for GGAGACGAGACUAUACAACCUACUACCUCA are 0.214 ± 0.034 and 0.0942 ± 0.032.
The corresponding values for GGAGAGGAUACUAACAACCUACUACCUCA are 0.181 ± 0.013 and 0.00812 ± 0.0046.
Turning to GGAGACCUAUCUAAUACAACCUACUACCUCA, the figures for the “pre-steady-state target cleavage rate” value in assay [1] and in assay [2] were 0.0342 ± 0.0069 and 0.00579 ± 0.004, respectively.
The corresponding values for GGAGUGGAUACUAUACAUCCUACUACCUGA are 0.0983 ± 0.018 and 0.00497 ± 0.0018.
In the case of GGAGACCAUACUAUACAUCCUACUUCCUCA, the “pre-steady-state target cleavage rate” value in assay [1] is 0.176 ± 0.03; in assay [2] it was 0.00272 ± 0.0026.
On the same counts, the results for GGAGUGGAUACUAUAGAACCUACUACCACA are 0.0519 ± 0.0082 and 0.0024 ± 0.001.
The corresponding values for GGAGACCUUACUAUACAAGCUACUACCUGA are 0.158 ± 0.021 and 0.00346 ± 0.003.
On the same counts, the results for GGAGACCUUACUAUACAACGUACUACGUCA are 0.00879 ± 0.0038 and 0.00267 ± 0.0018.
As for GGAGUGGUUACUAUACAACCUACUACCUCA, the “pre-steady-state target cleavage rate” value in assay [1] turned out to be 0.186 ± 0.0089; in assay [2] it was 0.00957 ± 0.004.
On the same counts, the results for GGAGACCAUACUAUACAAGCUACUACCUCA are 0.253 ± 0.02 and 0.00377 ± 0.0015.

(Values after the supplement of paper PMC10338343.)
